# Out of some 310,000 compounds screened, about 2,200 (0.71%) showed an effect of 50% or more. Effects have a minus sign here. This excerpt belongs to a sample that is enriched for strong results.
# Target: human ether-à-go-go-related gene (hERG) potassium channel (human, UniProt Q12809)
# Assay: primary screen, population patch clamp on CHO cells stably expressing hERG; higher = less effect of the substance
# human ether-à-go-go-related gene (hERG) potassium channel, sequence (Q12809 whole entry, looked up): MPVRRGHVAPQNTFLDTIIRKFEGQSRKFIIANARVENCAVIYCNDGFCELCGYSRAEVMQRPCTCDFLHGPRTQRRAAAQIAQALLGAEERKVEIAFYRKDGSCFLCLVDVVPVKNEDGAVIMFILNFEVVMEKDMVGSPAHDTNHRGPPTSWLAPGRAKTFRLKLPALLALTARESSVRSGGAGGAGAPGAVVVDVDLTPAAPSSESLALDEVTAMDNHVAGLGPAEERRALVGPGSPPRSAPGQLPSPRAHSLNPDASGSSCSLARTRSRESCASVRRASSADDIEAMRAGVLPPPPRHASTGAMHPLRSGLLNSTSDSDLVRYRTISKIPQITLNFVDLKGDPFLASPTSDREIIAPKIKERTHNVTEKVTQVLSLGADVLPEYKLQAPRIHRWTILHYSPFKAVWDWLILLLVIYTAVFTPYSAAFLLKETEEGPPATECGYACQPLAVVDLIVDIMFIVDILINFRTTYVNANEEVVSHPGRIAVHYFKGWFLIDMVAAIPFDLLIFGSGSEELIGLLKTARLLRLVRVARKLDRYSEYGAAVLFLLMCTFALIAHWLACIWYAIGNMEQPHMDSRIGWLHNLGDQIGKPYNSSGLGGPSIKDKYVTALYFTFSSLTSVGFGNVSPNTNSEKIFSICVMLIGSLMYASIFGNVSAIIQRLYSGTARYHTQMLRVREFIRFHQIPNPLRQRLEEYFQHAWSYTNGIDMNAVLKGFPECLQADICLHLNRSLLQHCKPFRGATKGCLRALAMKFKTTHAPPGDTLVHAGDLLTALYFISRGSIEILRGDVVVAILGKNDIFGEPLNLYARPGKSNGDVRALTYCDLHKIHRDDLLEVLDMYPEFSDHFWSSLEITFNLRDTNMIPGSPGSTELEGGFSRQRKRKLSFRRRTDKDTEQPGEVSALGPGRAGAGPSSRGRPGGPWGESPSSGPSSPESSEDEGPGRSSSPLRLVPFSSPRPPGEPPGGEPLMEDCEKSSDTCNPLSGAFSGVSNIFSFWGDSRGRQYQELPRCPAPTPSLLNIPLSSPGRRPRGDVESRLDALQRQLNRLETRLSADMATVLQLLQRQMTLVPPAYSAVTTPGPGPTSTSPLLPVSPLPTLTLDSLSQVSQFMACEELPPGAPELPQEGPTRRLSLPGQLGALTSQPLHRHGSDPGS
row,Compound,"hERG current change (%, negative = inhibition) at 1uM [%]"
1,CC(Oc1ccc(Cl)cc1Cl)c1ccnc(N)n1 (stereo not drawn),16.2
2,COc1ccc2c(c1)N1CCN=C1N2C.Cl,5.26
3,O=C(COc1ccc(Cl)cc1)NCc1nnc(SCC(=O)Nc2ccccc2)o1,1.01
4,Cc1cc(C(=O)CN2CCN(CC(=O)Nc3cccc(F)c3)CC2)c(C)n1C1CC1,-7.82
5,COc1ccc(C(=O)N2CCN(c3ccccc3Cl)CC2)cc1S(=O)(=O)NC1CC1,7.63
6,CC(C)C(=O)Nc1ccc(NC(=O)c2ccccn2)cn1,12.6
7,O=C(NC1CCCCCC1)c1ccc(CS(=O)Cc2cccc(Cl)c2)o1 (stereo not drawn),5.33
8,O=C(NCCCO)c1ccc2[nH]c3ccccc3c2c1,13.4
9,COc1cccc(CNC(=O)CCC2CCCN(Cc3cc(Cl)ccc3O)C2)c1 (stereo not drawn),-20
10,CSCCC(NC(=O)OCc1ccccc1)C(=O)NCc1cccnc1 (stereo not drawn),9.52
11,O=C(Cn1cnc2c(oc3ccccc32)c1=O)NCC1CCCO1 (stereo not drawn),9.36
12,C=CCNC(=O)CN1CCC(n2nnc3cc(C(F)(F)F)ccc32)CC1,-0.772
13,COCCNC(=S)N1CCN(c2ccc(Cl)cc2)CC1,1.27
14,Cc1ccc(NC(=O)CN2CCC(C(=O)c3ccc(F)cc3)CC2)cc1,-50.1
15,O=C(N/N=C/c1ccc(Cl)s1)C(O)c1ccccc1 (stereo not drawn),16.4
16,Cc1cc(N2C(=O)C(O)=C(C(=O)c3cc4ccccc4o3)C2c2ccc(Cl)cc2)no1 (stereo not drawn),1.55
17,Cl.OC(CN1C2=NCCCN2c2ccccc21)c1ccc(Cl)cc1 (stereo not drawn),-76.2
18,Cn1c(=O)[nH]c(=O)c2c1nc(SCCN1CCCCC1)n2CCCc1ccccc1,-57.3
19,Cc1ccc(Cl)cc1N1CCN(C(=O)CNC(=O)c2ccc(Br)o2)CC1,4.64
20,Cc1cc(Br)ccc1OCCOCCN1CCCC1.O=C(O)C(=O)O,-9.41
21,O=C(NCc1ccco1)c1ccc2c(=O)n(CC3CCCO3)c(=S)[nH]c2c1 (stereo not drawn),4.98
22,Cc1nn(CC(=O)N2CCOCC2)c(=O)c2nn(-c3ccccc3)c(C)c12,16.5
23,Cc1oc(-c2cccc(Cl)c2)nc1CN1CCC(C(=O)NCc2cccnc2)CC1,-13
24,COc1ccccc1/C(C)=N/NC(=S)NCc1ccccc1,0.32

row,Compound,"hERG current change (%, negative = inhibition) at 1uM [%]"
1,C[N+](C)(C)CCN(Cc1ccc(Cl)cc1)c1ccccn1.[I-],6.09
2,CCN1CCN(CC2COc3ccccc3O2)CC1.Cl (stereo not drawn),7.79
3,CC(=O)n1cc(/C=N/NC(=O)c2cccc(O)c2)c2ccccc21,13.7
4,CCCCc1ccc(NC(=O)C(=O)NCCN2CCN(C(=O)c3ccc([N+](=O)[O-])cc3)CC2)cc1,0.387
5,COc1ccc(N2CCN(CC(O)COC(c3ccc(F)cc3)c3ccc(F)cc3)CC2)cc1.O=C(O)C(=O)O (stereo not drawn),-74
6,C[C@@H](C(=O)Nc1ccc2ccccc2c1)[C@@H]1C[C@@]1(C)[C@@H](NC(=O)OCc1ccccc1)c1ccccc1,14.3
7,O=C1c2ccccc2C(=O)N1/N=C/c1ccc(O)c(O)c1,13.9
8,Cc1nc2ccc([N+](=O)[O-])cc2c(=O)n1Cc1ccc(F)cc1,-9.51
9,CO/N=C/c1ccc(N2CCN(C(=O)c3ccc(Cl)cc3Cl)CC2)c([N+](=O)[O-])c1,-18.5
10,Cc1ccc(CN2CCC(C(=O)Nc3cccc(-c4cccc(F)c4)c3)CC2)o1,-28.7
11,O=S(=O)(NC1CC1)c1ccc(F)c(F)c1,10.1
12,COC(=O)c1[nH]c2ccc(Cl)cc2c1NC(=O)CN1CCC(C(N)=O)CC1,10.6
13,O=C(O)C1=C(OCc2ccc(F)c(F)c2)C(=O)NCC1,13.4
14,O=C(O)c1cc(-c2ccc(N3CCOCC3)cc2)nn1-c1ccc(F)cc1F,12.7
15,Cc1c(NC(=O)c2cc(-n3cnnc3)ccc2Cl)cccc1-c1nc2ccccc2s1,-9.7
16,CCN(C(=O)c1ccc2c(OC)n(CC)nc2c1)c1ccc(OC)cc1,0.888
17,CCOC(=O)C1(Cc2ccccc2)CCCN(CCCn2cccn2)C1 (stereo not drawn),3.88
18,CCN(CC(=O)NCc1ccc(F)cc1)Cc1nc2cc(Cl)ccc2c(=O)[nH]1,-52.5
19,CCc1ccc(CN2CCC(n3nccc3NC(=O)C3CCCC3)CC2)cc1,-68.2
20,O=C1NC(Cc2ccccc2)C(=O)N1CC(=O)N1CCCc2ccccc21 (stereo not drawn),5.14
21,CC1CC(C)CN(S(=O)(=O)c2ccc(Oc3ccc([N+](=O)[O-])cc3)cc2)C1 (stereo not drawn),14.4
22,CC(=O)c1cccc(NC(=O)C(NC(C)C)c2ccccc2)c1 (stereo not drawn),10
23,COc1ccc(CN2CCC(C(=O)N3CCN(c4ccccc4F)CC3)CC2)cc1OC,3.9
24,COc1ccc(C(=O)C2CCCN(Cc3c(C)[nH]c4ccccc34)C2)c(OC)c1 (stereo not drawn),-28.6

row,Compound,"hERG current change (%, negative = inhibition) at 1uM [%]"
1,CCOC1(OCC)N=C(N)C2(C#N)C(c3cccc(OC)c3OC)C12C#N (stereo not drawn),3.32
2,O=S(=O)(NCC(c1cccnc1)N1CCN(Cc2ccccc2)CC1)c1ccc(F)cc1 (stereo not drawn),-42.6
3,CCCCN(C(=O)c1ccc(C)c(S(=O)(=O)N2CCOCC2)c1)c1c(N)n(CC(C)C)c(=O)[nH]c1=O,-57.9
4,CCOc1ccc(-c2cc(C)[n+](CCO)c(-c3ccc(OCC)cc3)c2)cc1.[O-][Cl+3]([O-])([O-])[O-],1.92
5,c1ccc(C(c2nnnn2C2CCCCC2)N2CCc3ccccc3C2)nc1 (stereo not drawn),7.86
6,O=C(N/N=C1/CCc2ccccc21)C1CC1,6.47
7,CCN(CC)CCSc1nnc2c3ccccc3n(Cc3ccccc3)c2n1,-73.4
8,COc1ccc(S(=O)(=O)NCCC(C)C)cc1C,4.62
9,Cc1[nH]n(-c2ccc([N+](=O)[O-])cc2)c(=O)c1C=NCCN1CCN(C(=O)c2cccc(F)c2)CC1,-78
10,Cc1ccc2[nH]c3c(=O)n(CCN4CCOCC4)cnc3c2c1,6.2
11,COc1cc(/C=C/C(=O)OCC(=O)N2CCCc3ccccc32)ccc1OCC#N,14.6
12,CCOc1ccc(S(=O)(=O)Nc2cccc(OC)c2)cc1,-5.91
13,COc1ccc(NC(=O)CSc2nnc(Cn3c(=O)sc4ccccc43)n2C)c(OC)c1,-2.58
14,Clc1ccc(-c2nnc(NCCN3CCCC3)c3ccccc23)cc1,-55.1
15,Cn1c(=O)c2c(nc(N3CCN(c4ccc([N+](=O)[O-])cc4)CC3)n2C)n(C)c1=O,-81.7
16,CCOc1ccc(CCNC(=O)c2cc3sccc3n2CC)cc1OCC,14.1
17,COc1ccc(C(=O)CCN2CCN(c3ccccc3OC)CC2)cc1.Cl,-4.48
18,O=C(CNC(=O)c1ccc(Br)cc1)NCC(=O)OCC(=O)c1ccccc1,9.69
19,C=CCN1CCN(C(c2cc(OC)ccc2OC)c2nnnn2CC2CCCO2)CC1.Cl (stereo not drawn),12.4
20,CCCn1c(N2CCN(CC(=O)NCc3cccs3)CC2)nc2ccccc21,-62.7
21,Cc1ccc(N(CC(O)CN2CCCC2)S(=O)(=O)c2ccc(C)cc2)cc1.Cl (stereo not drawn),-81.7
22,CCC(=O)n1nc(-c2ccc(Cl)cc2)nc1NCc1ccccc1,8.9
23,O=C(NNS(=O)(=O)c1ccc(F)cc1)C1CC(c2cccnc2)=NO1 (stereo not drawn),14.8
24,COc1ccc(CCn2c(NCCCN3CCOCC3)nc3c2c(=O)[nH]c(=O)n3C)cc1,7.24

row,Compound,"hERG current change (%, negative = inhibition) at 1uM [%]"
1,Cc1cc(C)c([C@@H]2C[C@H]3CN(C4CCCC4)C(=O)[C@]34CCCN24)c(-n2cccn2)c1,-71.7
2,Cc1ccc(C(=O)N/C(=C\c2cccs2)C(=O)NCc2ccncc2)cc1,-38.5
3,CC(C)CC(C)NC(=O)c1ccc(C(F)(F)F)cc1 (stereo not drawn),10.6
4,OCCC1CN(Cc2cccc(-n3cccn3)c2)CCN1Cc1ccccc1 (stereo not drawn),-13.4
5,COc1ccc(N(CC(=O)NC2CC3CCC2C3)S(=O)(=O)c2ccc(C)c([N+](=O)[O-])c2)cc1 (stereo not drawn),10.2
6,CC1CCN(CCn2c(=S)[nH]c3ccccc3c2=O)CC1,1.9
7,O=C(CN1CCCC1)Nc1ccccc1Sc1ccc(Cl)cc1,-0.77
8,COc1ccc(Cl)cc1C(=O)N1CCC2(CC1)CC(=O)c1ccccc1O2,-71.7
9,Cn1c(CC(=O)Nc2ccc(Cl)c(Cl)c2)nnc1SCC(=O)NCc1ccccc1,9.85
10,CN(C)CCCN(C(=O)C1COc2ccccc2O1)c1nc2ccc(F)cc2s1.Cl (stereo not drawn),-64.9
11,CN(CCNC(=O)c1ccc(CS(=O)(=O)c2c(Cl)cccc2Cl)o1)CCc1ccccc1,-50.4
12,CCC1CCCN1Cn1cnc2c([nH]c3ccc(OC)cc32)c1=O (stereo not drawn),-35.8
13,COc1ccc(Nc2nc(N)nc(CN3CCN(c4ccccn4)CC3)n2)cc1,-37.1
14,Cc1oc(-c2ccc(Cl)cc2)nc1CN1CCCC(C(=O)NC2CC2)C1 (stereo not drawn),-18.2
15,NC(=O)c1ccc(NC(=O)CCC(=O)c2cccs2)cc1,9.21
16,CC(=O)N1CCN(C(=O)C2(NC(=O)Nc3ccccc3Cl)CCCCC2)CC1,14.2
17,CCc1c(C)nc2ncnn2c1NCc1cccs1,6.69
18,Cc1ccc(NC(=O)CCC(=O)c2ccc(Br)cc2)cc1,10.9
19,Cc1ccccc1OCCN=Cc1c(O)n(C)c(=O)n(C)c1=O,10.2
20,C=CCn1c(SCC(=O)Nc2ccc3c(c2)CCC3)nnc1-c1cccs1,-83.5
21,CC1(C)Cc2cccc(OCC(=O)N3CCN(c4ccccc4)CC3)c2O1,-2.57
